For some of these results: Potency and affinity values are given separately.
Legend:
Design in all cases: scale not given: direction of the effect not stated beside the values
[1] = biological target: Protein translocase subunit SecA (Escherichia coli (strain K12)) (UniProt P10408); assay: Assay to Identify E. coli SecA ATPase Inhibitors; assay type: functional; conditions: 30 µM
[2] = biological target: T1, Ubiquitin-activating enzyme e1, putative (Leishmania donovani (strain BPK282A1)) (UniProt E9BSI1); assay: Leishmania donovani Ubiquitin Activating Enzyme (LdE1); assay type: functional; conditions: 30 µM
T1 sequence (whole entry): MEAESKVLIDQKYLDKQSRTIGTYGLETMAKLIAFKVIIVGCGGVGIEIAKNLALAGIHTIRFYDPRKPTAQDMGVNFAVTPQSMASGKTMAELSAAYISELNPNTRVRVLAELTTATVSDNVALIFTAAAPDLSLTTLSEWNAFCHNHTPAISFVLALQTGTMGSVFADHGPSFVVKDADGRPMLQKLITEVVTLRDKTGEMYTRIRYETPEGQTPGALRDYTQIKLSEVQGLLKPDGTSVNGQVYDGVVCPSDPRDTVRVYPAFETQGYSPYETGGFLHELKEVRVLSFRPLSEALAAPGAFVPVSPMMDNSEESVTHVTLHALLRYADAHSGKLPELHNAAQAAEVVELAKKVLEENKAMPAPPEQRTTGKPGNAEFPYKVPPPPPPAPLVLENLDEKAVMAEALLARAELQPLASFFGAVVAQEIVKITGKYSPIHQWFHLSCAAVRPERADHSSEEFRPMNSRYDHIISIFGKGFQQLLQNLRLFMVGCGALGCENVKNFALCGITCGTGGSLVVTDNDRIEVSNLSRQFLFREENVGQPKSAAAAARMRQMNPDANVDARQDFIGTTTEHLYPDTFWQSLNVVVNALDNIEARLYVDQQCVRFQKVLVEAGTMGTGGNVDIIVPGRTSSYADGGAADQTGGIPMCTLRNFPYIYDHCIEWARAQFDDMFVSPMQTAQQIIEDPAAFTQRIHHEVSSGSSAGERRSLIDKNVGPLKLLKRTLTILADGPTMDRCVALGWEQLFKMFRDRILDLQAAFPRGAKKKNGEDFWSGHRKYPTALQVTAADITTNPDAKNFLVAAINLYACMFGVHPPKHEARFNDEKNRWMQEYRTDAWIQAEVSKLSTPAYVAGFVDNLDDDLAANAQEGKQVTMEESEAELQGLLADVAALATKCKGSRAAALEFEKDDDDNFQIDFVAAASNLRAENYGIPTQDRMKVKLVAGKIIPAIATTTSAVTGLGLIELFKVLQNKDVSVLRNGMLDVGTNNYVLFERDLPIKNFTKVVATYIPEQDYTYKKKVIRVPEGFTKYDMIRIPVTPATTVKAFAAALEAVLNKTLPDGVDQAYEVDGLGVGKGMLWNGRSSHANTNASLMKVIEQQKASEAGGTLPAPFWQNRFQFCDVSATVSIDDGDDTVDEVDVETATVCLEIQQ

[3] = biological target: AMP-activated protein kinase, AMPK (Homo sapiens) (UniProt P54646+O43741+P54619+Q9UGJ0+Q9Y478+Q13131+Q9UGI9); assay: AMP-dependent Kinase enzyme assay. An in vitro enzyme assay that detects ADP turnover that is directly proportional to AMPK activity. This uses naive AMPK that is activated during the assay with MK-8722; assay type: functional; conditions: 30 µM
[4] = biological target: Sialic acid-binding Ig-like lectin 9 (Homo sapiens) (UniProt Q9Y336); assay: Hs-Siglec9 ALPHAscreen SOP 20170721; conditions: 10 µM
Sialic acid-binding Ig-like lectin 9 (Homo sapiens), sequence (Q9Y336 whole entry): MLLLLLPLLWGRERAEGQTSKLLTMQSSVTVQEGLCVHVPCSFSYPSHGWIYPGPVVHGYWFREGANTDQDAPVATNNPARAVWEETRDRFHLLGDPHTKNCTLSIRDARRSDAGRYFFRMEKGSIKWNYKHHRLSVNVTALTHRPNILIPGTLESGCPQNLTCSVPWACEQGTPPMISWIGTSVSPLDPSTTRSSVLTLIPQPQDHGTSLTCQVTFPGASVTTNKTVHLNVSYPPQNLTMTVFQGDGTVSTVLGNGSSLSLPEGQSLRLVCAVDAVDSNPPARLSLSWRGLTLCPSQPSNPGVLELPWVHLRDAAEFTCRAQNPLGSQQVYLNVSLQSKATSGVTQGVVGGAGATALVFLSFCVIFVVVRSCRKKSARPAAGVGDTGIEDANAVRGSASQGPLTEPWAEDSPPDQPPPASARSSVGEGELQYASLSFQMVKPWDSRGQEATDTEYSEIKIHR

Trypanosoma cruzi = assay: Trypanosoma cruzi phosphomannomutase and mannose-1-phosphate guanylyltransferase assay; assay type: functional; conditions: 10 µM
[5] = biological target: T2, Arginase-2, mitochondrial (Homo sapiens) (UniProt P78540); assay: in vitro enzyme assay to detect the production of urea directly proportional to the activity of Arginase II; assay type: functional; conditions: 33.3 µM; further: in the data most compounds retested in dose-response had high values
T2 sequence (whole entry): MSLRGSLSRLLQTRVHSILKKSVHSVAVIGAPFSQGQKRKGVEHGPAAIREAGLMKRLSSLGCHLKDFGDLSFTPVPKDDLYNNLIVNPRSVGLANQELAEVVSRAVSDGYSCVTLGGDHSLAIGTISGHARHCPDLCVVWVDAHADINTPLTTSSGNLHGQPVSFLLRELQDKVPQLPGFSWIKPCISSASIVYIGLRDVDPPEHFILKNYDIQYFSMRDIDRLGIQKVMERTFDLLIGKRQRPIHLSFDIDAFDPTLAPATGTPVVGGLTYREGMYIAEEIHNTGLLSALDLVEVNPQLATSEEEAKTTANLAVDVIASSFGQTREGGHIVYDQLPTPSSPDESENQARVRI

[6] = biological target: T3, Proteasome subunit beta (Trypanosoma cruzi) (UniProt O96673); assay: Trypanosoma cruzi proteasome chymotrypsin-like activity (TcProtChymo) assay.; further: in the data most compounds retested in dose-response had high values; assay type: functional; conditions: 9.37 µM
T3 sequence (whole entry): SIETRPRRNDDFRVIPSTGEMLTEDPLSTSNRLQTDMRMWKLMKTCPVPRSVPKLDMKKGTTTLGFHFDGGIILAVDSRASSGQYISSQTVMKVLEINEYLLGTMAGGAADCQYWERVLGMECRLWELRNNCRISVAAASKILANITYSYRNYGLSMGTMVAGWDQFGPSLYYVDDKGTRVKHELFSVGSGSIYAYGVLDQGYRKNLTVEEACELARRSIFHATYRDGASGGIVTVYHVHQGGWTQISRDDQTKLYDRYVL

Homo sapiens = organism: Homo sapiens; assay: To identify inhibition of the IFN signalling (Jak-Stat) pathway via expression of an eGFP reporter gene under the control of an IFN-stimulated response element (ISRE) containing MxA promoter.; assay type: functional; conditions: 30 µM
[7] = biological target: T4, Tyrosyl-tRNA synthetase, putative (Trypanosoma cruzi (strain CL Brener)) (UniProt Q4DSP6); assay: Trypanosoma cruzi tyrosyl tRNA synthetase (TcYRS) _High Tyrosine SOP; assay type: functional; conditions: 30 µM; further: in the data most compounds retested in dose-response had high values
T4 sequence (whole entry): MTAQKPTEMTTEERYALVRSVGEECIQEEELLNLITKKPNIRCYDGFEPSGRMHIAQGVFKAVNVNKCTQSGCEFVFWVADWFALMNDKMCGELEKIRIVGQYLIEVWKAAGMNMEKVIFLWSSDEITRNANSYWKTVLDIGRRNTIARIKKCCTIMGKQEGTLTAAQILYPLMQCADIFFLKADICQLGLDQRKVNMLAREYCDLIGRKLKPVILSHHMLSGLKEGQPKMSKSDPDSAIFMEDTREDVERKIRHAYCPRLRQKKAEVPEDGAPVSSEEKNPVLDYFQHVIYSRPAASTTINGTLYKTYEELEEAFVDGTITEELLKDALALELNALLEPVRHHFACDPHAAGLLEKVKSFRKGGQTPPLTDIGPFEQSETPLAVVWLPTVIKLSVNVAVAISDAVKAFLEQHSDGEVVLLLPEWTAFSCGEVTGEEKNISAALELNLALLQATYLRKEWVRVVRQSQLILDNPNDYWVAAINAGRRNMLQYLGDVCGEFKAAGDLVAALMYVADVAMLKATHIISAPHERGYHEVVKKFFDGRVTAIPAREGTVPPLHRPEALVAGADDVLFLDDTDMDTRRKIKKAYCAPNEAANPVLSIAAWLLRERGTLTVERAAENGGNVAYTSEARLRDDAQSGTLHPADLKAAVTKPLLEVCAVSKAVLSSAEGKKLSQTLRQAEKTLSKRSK

[8] = biological target: T4, Tyrosyl-tRNA synthetase, putative (Trypanosoma cruzi (strain CL Brener)); assay: Trypanosoma cruzi tyrosyl tRNA synthetase (TcYRS) SOP; assay type: functional; conditions: 30 µM
[9] = biological target: Chromo domain-containing protein 1 (Saccharomyces cerevisiae (strain ATCC 204508 / S288c) (Baker's yeast)) (UniProt P32657); assay: ScCHD-1 Enzyme Inhibition Assay; assay type: functional; conditions: 30 µM; further: in the data most compounds retested in dose-response had high values
Chromo domain-containing protein 1 (Saccharomyces cerevisiae (strain ATCC 204508 / S288c) (Baker's yeast)), sequence (P32657 whole entry, the tested form may be a part): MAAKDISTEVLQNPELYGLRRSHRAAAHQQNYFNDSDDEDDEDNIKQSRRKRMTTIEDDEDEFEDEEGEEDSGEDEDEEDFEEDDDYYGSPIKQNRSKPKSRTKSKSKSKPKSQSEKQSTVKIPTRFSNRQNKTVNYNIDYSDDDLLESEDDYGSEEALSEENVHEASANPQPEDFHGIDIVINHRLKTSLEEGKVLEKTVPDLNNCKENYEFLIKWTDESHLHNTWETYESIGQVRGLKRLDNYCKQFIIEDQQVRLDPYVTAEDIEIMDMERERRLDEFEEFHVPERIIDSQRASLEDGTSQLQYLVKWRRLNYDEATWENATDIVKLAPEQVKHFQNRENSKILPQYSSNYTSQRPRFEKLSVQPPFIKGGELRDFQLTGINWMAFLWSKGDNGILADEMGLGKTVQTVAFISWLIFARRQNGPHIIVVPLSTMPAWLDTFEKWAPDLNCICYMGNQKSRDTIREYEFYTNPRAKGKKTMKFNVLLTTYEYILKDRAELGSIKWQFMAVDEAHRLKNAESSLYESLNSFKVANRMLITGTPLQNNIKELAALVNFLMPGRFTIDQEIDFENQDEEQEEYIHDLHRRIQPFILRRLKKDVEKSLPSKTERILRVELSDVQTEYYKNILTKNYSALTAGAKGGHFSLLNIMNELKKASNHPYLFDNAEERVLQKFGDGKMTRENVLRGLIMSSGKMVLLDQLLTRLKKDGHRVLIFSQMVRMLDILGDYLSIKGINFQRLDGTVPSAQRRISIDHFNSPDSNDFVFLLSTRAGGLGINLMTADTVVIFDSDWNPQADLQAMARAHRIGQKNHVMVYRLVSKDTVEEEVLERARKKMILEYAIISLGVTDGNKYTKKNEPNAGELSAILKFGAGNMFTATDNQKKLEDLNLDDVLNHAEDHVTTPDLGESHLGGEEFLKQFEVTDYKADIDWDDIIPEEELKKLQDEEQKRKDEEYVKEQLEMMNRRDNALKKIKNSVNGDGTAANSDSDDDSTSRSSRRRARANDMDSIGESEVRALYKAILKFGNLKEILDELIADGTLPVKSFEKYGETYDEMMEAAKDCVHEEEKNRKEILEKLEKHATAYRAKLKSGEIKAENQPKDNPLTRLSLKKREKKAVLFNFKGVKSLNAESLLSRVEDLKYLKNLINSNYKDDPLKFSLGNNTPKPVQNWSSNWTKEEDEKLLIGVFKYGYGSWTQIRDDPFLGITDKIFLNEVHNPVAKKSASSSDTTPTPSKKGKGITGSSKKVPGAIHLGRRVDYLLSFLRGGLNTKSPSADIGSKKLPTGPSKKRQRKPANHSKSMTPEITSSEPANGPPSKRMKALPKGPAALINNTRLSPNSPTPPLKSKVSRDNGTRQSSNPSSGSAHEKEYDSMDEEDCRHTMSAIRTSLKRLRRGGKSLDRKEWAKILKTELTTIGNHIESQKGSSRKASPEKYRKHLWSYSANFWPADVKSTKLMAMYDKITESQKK

Protein translocase subunit SecA (Escherichia coli (strain K12)), sequence (P10408 whole entry): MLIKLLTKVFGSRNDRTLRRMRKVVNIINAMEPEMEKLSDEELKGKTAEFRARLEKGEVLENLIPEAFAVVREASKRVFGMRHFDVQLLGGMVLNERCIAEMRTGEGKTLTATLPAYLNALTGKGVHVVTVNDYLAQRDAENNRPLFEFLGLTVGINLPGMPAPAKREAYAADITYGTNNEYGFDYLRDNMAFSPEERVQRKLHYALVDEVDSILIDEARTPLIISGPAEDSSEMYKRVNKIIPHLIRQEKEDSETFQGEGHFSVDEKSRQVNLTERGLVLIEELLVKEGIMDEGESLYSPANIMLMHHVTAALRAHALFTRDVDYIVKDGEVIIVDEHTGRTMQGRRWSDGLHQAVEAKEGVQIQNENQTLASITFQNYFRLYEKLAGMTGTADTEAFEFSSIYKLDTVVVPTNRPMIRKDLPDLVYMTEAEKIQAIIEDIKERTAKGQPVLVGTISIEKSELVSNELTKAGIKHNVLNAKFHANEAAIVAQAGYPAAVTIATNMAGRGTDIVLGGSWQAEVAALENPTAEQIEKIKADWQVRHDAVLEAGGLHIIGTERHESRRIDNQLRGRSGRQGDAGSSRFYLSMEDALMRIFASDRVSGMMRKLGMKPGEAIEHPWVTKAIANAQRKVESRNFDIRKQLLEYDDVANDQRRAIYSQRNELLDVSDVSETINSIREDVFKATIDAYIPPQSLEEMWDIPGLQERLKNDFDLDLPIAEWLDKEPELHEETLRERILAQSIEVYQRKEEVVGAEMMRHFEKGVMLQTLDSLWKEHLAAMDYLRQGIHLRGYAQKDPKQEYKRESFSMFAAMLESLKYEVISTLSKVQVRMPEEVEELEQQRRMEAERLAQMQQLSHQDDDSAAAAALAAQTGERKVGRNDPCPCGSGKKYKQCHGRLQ

Structure (SMILES)	Percent Effect [1]	Percent Effect [2]	Percent Effect [3]	Percent Effect [4]	Percent Effect (Trypanosoma cruzi)	Percent Effect [5]	Percent Effect [6]	Percent Effect (Homo sapiens)	Percent Effect [7]	Percent Effect [8]	Percent Effect [9]
O=C(COCc1ccccc1)N1CCCC(n2cncn2)C1 (stereo unspecified)	-4.9%	16.2%	-5.92%	0.0525%	1.79%	-2.4%	7.57%	11.4%	6.4%	18.5%	-4.59%
CN(C)C(=O)N1C[C@@H]2CCCO[C@@H]2[C@H](N(C)Cc2ccco2)C1	-3.04%	13.7%	2.03%	7.85%	6.55%	-5.99%	8.99%	-3.94%	4.17%	13.6%	-11.2%
O=C(NCCc1cccc(F)c1)NCC(O)c1cccc(F)c1 (stereo unspecified)	-2.56%	5.41%	4.6%	6.95%	1.04%	1.6%	7.93%	10.8%	8.37%	23.5%	-3.01%
COc1cc(CNC(=O)c2c(C)noc2C(C)C)ccn1	-2.87%	26%	-8.18%	3.15%	3.75%	3.92%	10.8%	9.63%	10.7%	21.9%	-10.2%
CCCn1[nH]cc/c1=N\C(=O)CN1CCc2c(nc(C(C)C)n2C)C1	-0.801%	20.8%	-5.35%	-15.6%	-2.06%	-4.84%	11.6%	18.7%	8.57%	23.5%	-19.2%
CC(=O)N1CC[C@H]2OCC[C@@H](C(=O)N3CCCCO3)[C@@H]2C1	-2.31%	12%	-3.03%	10.7%	-1.97%	-8.63%	15%	-4.45%	4.23%	12.8%	-7.82%
CN(Cc1nc(N)c2ccccc2n1)C1CCCN(c2cccnn2)C1 (stereo unspecified)	-4.12%	-5.2%	-10.2%	5.86%	7.49%	-1.07%	13.3%	-0.131%	9.71%	14.6%	-9.67%
Cc1cccc(CN2CCC3(CCCN(C(=O)NC4CC4)C3)C2=O)n1 (stereo unspecified)	-0.773%	10.4%	-9.14%	-16.1%	-7.99%	5.81%	6.79%	11.4%	1.06%	1.28%	-9.83%
O=C(c1cc(Cl)c2c(c1)OCO2)N1CCN(c2ccccn2)CC1	-2.8%	5.48%	-6.15%	5.68%	1.37%	3.64%	16.1%	14.1%	7.53%	15%	-12.5%
Cc1cc(-c2cnc(N3CCN(C)CC3)nc2-c2ccc(C)s2)on1	-2.21%	-1.35%	10.6%	0.731%	-4.15%	2.09%	2.81%	-1.59%	1.07%	6.49%	-16.5%
O=C(N1CCCO1)[C@@]12CCO[C@@H]1CCN(Cc1ccccc1)C2	-2.49%	2.67%	-2.01%	8.06%	-4.25%	-22.8%	6.67%	0.724%	4.17%	10%	-6.13%
